The values that follow come from PubChem BioAssay AID623911 (Vanderbilt High Throughput Screening Facility, 2012).

Structures are written as SMILES. Hit rate of the full screen: of about 2,100 compounds, about 770 (37%) were called active. Some of the results follow. A number with no mark means an inactive call.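 How the source made its calls: active means by-eye trace score of 1 for enhancers or -1 for inhibitors, so actives lie on both sides (some results past the limit were not filed as active); inactive means score 0, or 3 fluorescent, or 4 baseline rise.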

G protein-activated inward rectifier potassium channel 2 (Homo sapiens) + G protein-activated inward rectifier potassium channel 1 (Homo sapiens), sequence (P48051 whole entry, looked up): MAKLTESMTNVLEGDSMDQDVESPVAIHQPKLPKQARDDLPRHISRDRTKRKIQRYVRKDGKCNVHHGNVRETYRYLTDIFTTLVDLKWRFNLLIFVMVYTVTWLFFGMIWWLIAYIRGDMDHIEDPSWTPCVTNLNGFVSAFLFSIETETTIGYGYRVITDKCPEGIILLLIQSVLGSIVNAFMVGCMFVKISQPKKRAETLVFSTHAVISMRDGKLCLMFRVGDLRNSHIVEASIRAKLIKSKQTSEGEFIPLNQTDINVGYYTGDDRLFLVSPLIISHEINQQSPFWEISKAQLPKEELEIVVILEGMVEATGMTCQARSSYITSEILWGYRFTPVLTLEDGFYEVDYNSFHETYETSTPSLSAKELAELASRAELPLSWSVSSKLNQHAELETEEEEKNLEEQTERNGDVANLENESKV
G protein-activated inward rectifier potassium channel 2 (Homo sapiens) + G protein-activated inward rectifier potassium channel 1 (Homo sapiens), sequence (P48549 whole entry, looked up): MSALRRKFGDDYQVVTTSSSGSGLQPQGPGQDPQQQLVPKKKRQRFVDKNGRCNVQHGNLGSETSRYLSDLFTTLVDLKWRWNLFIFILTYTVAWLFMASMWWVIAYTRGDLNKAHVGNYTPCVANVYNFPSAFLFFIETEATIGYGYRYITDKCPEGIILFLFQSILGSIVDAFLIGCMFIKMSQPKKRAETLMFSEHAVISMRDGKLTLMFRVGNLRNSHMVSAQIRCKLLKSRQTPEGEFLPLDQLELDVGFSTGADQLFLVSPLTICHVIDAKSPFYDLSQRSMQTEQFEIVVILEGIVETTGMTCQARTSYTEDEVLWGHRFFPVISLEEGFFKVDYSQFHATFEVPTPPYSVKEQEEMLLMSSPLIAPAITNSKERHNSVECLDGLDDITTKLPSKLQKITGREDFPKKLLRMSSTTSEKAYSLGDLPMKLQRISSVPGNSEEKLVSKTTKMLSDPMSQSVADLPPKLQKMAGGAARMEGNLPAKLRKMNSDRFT

This assay concerns the target G protein-activated inward rectifier potassium channel 2 (Homo sapiens) + G protein-activated inward rectifier potassium channel 1 (Homo sapiens) (UniProt P48051+P48549). In words: GIRK1/2 thallium flux modulators, retest, confirmation, cell-based, HEK293 rmGlu8/hGIRK1/2, FluoZin-2 (AID 623911). As to conditions: HEK293 rmGlu8/hGIRK1/2, thallium flux FluoZin-2; actives lie on both sides; glutamate co-added at its EC20 level.
`CC1CCCN(S(=O)(=O)c2ccc(C(=O)Nc3nnc(-c4ccccc4Cl)o3)cc2)C1` (stereo not drawn): the manual score was 1 (active).

Regarding `Cc1[nH]n(-c2cccc3ccccc23)c(=O)c1/C=N/c1sc2c(c1C#N)CCC2`, the manual score is 1 (active).

As to `CCOc1ccc(-c2nc(-c3ccncc3)no2)cc1OCC`, the manual score was 0.5.

`CCN(C(=O)c1cc(Cl)ccc1OC)C1CCCCC1`: the manual score is -0.5.

With `Cc1ccc(NC(=O)C(c2ccccc2)C2CCCC2)cc1` (stereo not drawn), the manual score is 0.

Consider `Fc1ccc(NC(=S)N/N=C/c2cccc(Br)c2)c(F)c1`, for which the manual score is 0.

Consider `Cc1cccc(NC(=O)NC(=S)NC(=O)c2ccccc2)c1`, for which the manual score is 0.

For the molecule `COC(=O)CSc1nnc(SCc2ccc(OC)cc2)s1`, the manual score was 0.

In the case of `O=C1c2ccccc2NC(c2ccc(-c3ccc(Br)cc3)o2)N1O` (stereo not drawn), the manual score is 0.5.

Take `CCc1c(C)nc(SCC(=O)N2CCc3ccccc32)[nH]c1=O`: the manual score was 3.

Consider `COc1cc(OC)cc(C(=O)Nc2nc(-c3ccccc3)c(-c3ccccc3)o2)c1`, for which the manual score was 0.

Turning to `Cc1ccccc1NC(=S)NNC(=O)c1csc2c1CCC(C)C2` (stereo not drawn), the manual score was 1 (active).

With `S=c1nc(C2CC2)[nH]c2ccccc12`, the manual score was 1 (active).

As to `Cc1nnc(NC(=O)CCSc2ccccc2)s1`, the manual score is 0.

In the case of `CN1C=CC2=C(C#N)C(N)C(C#N)(C#N)[C@H](c3ccccc3)[C@H]2C1` (stereo partly drawn), the manual score is 1.5.

Turning to `COc1ccccc1C(=O)NC(=S)NNC(=O)c1sc2ccccc2c1Cl`, the manual score is 0.

Turning to `CN(C)Cc1c(O)c(Cl)cc2c3c(c(=O)oc12)CCCC3`, the manual score was 0.

Take `O=C(Nc1ccc(Cl)cc1)NC1CCCCC1Cc1ccco1` (stereo not drawn): the manual score was 1 (active).

On to `CCOc1ccccc1Cn1c(=O)oc2ccc(C)cc21`, for which the manual score is -1 (active).

In the case of `O=c1c2ccccc2[nH]c(=S)n1CCN1CCN(Cc2ccccc2)CC1`, the manual score is 0.

Take `CC(/C=N/n1c(-c2ccc(Cl)cc2)n[nH]c1=S)=C\c1ccco1`: the manual score is 0.

For `CCOC(=O)N1CCN(C(=O)c2oc3ccc(S(=O)(=O)N4CC(C)CC(C)C4)cc3c2C)CC1` (stereo not drawn), the manual score was -1 (active).

On to `O=S(=O)(Nc1nc(-c2sccc2Cl)cs1)c1cc(Cl)ccc1Cl`, for which the manual score is 0.

In the case of `CCCn1nnc(NC(=O)COc2ccc(C3CCCCC3)cc2)n1`, the manual score is 0.

On to `Cc1sc2nc(CN3CCCC3)nc(N3CCN(S(=O)(=O)c4cccs4)CC3)c2c1C`, for which the manual score is -1 (active).

Turning to `CC(=O)Nc1nnc(C)s1`, the manual score is 0.

Consider `CCOc1ccc(Br)cc1/C(C)=N\NC1=NCCN1`, for which the manual score was -1 (active).

As to `COc1ccc(-c2nnc(NC(=O)c3ccc(S(=O)(=O)N4CCc5ccccc5C4)cc3)o2)cc1`, the manual score was 0.

As for `CCC(=O)N1c2ccc(C)cc2C2=NNC(=S)NC21O` (stereo not drawn), the manual score was 0.

Turning to `O=S(=O)(Nc1ccc2nc(C(F)(F)F)[nH]c2c1)c1ccccc1`, the manual score was 1 (active).

Consider `Cc1cc(C(=O)N2CCN(CCc3ccccc3)CC2)no1`, for which the manual score was 0.

For the molecule `Cc1ccc(-c2cc(-c3n[nH]c(=S)o3)c3ccccc3n2)cc1`, the manual score was 0.

With `CCc1ccc2c(c1)C1(NN=C(c3cccc4ccccc34)S1)C(=O)N2` (stereo not drawn), the manual score is 0.

In the case of `S=c1[nH]nc(-c2ccccn2)n1/N=C/c1ccc(Br)s1`, the manual score was 1 (active).

For the molecule `CSc1nc2ccccc2cc1/C=C(\C#N)c1cccc(C)c1`, the manual score was 0.

Consider `CCNC(=S)Nc1scc(-c2ccccc2)c1C(=O)OCC`, for which the manual score is 1 (active).

Regarding `CC(C)(C)NC(=O)C(=O)NNC(=O)COc1ccc(Br)cc1`, the manual score is 1 (active).

Turning to `Cc1ccc(N=Cc2cc3c(cc2O)OC(N)=C(C#N)C3c2ccccc2)cc1` (stereo not drawn), the manual score is 0.

With `S=C1NC2=C(CCCC2)C2(CCCCC2)N1`, the manual score is 0.

With `Cc1c(C(=O)NCc2cccnc2)oc2ccc(S(=O)(=O)N3CCC4(CC3)OCCO4)cc12`, the manual score was 0.

`Cc1ccccc1NC(=S)NC(=O)c1cncc(Br)c1`: the manual score was 1 (active).

Take `O=C(Nc1nnc(-c2ccc(Cl)cc2)o1)c1ccc(N2C(=O)CCC2=O)cc1`: the manual score is 0.

As for `CCOC(=O)Cc1csc(NC(=S)NC(=O)c2ccccc2Br)n1`, the manual score is 1 (active).

`O=C(NNC(=O)c1cc(-c2ccccc2)n(-c2ccccc2)n1)c1cccc([N+](=O)[O-])c1`: the manual score is 0.

Regarding `CC(C)C(=O)OCC(=O)Nc1ccc(N=Nc2ccccc2)cc1`, the manual score is 0.

Regarding `O=C(N/N=C/c1c(Cl)cccc1Cl)c1cccc(F)c1`, the manual score is 0.

For the molecule `Cc1cccc(NC(=O)CN(c2ccc(C(C)C)cc2)S(=O)(=O)c2c(C)nn(C)c2C)n1`, the manual score was -0.5.

For `CC(c1ccc(Cl)cc1)n1c(-c2ccc3ccccc3n2)n[nH]c1=S` (stereo not drawn), the manual score is 1 (active).

Take `CC(C)Sc1oc(-c2ccco2)nc1S(=O)(=O)c1ccccc1`: the manual score is -1 (active).

In the case of `FC(F)(F)Oc1ccc(NC(=S)NCc2ccccc2)cc1`, the manual score is 0.

On to `CN(C)Cc1cc(C(C)(C)C)c(O)c(C(C)(C)C)c1`, for which the manual score is -1 (active).

On to `Cc1onc(-c2ccccc2)c1C(=O)NC(=S)Nc1sc2c(c1C#N)CCCC2`, for which the manual score was 1 (active).

With `O=C(NC(=S)N1CCN(Cc2ccc3c(c2)OCO3)CC1)c1ccc(Cl)cc1`, the manual score was 1 (active).

`CN(C(=S)NC(=O)c1ccccc1Br)C1CCCCC1`: the manual score is 1 (active).

Take `Cc1c(C(=O)O)[nH]c2c1C(=O)CC(c1ccc(Cl)cc1)C2` (stereo not drawn): the manual score is 0.

`CCOc1ccccc1NC(=O)Nc1cccc(C(C)=O)c1`: the manual score was 0.

With `CCOC(=O)C(CC)n1cnc2c(nnn2-c2ccc(OC)cc2)c1=O` (stereo not drawn), the manual score was 0.

Turning to `Cc1ccc(NCC(=O)Nc2cccc(S(=O)(=O)N(C)C)c2)c(Cl)c1`, the manual score was 0.

As for `CCOC(=O)c1c(C)[nH]c(C(=O)COC(=O)CNC(=O)c2ccc(Cl)cc2)c1C`, the manual score is 0.

Regarding `Cc1ccc(C(=O)CC(=O)COc2ccc(Cl)cc2C)cc1`, the manual score is 1 (active).

As to `COc1ccc(C)cc1NC(=O)Nc1ccccc1`, the manual score is 1 (active).

Take `Cc1ccccc1N=Nc1c(C)[nH]n(C(N)=S)c1=O`: the manual score was 1 (active).

As for `CC(C)Oc1cccc(C(=O)NC(=S)N2CCN(c3ccc(C(F)(F)F)cc3[N+](=O)[O-])CC2)c1`, the manual score is 1 (active).

With `Cc1ccc(C(=O)NC(=S)Nc2ccccc2C(F)(F)F)cc1C`, the manual score is 0.

Take `Cc1cccc(C(=O)NC(=S)NNC(=O)c2ccccc2Cl)c1`: the manual score is 1 (active).

Take `CCc1c(C)c(C#N)c2nc3ccccc3n2c1NCc1ccco1`: the manual score was -1 (active).

In the case of `COc1ccc(/C=C2\SC(=O)NC2=S)cc1OC`, the manual score is 1 (active).

For `CC(C)COn1c(=S)[nH]c2ccccc2c1=O`, the manual score is 1 (active).

As for `CCn1c(SCc2ccc(Cl)cc2)nnc1-c1ccccc1`, the manual score is 0.

With `CCCn1nc2cc(C(=O)NCCc3ccc(C)cc3)ccc2c1OCC`, the manual score was 0.

`CCCN1C(=O)/C(=C/c2ccc(N3CCCC3)c(C)c2)NC1=S`: the manual score was 3.

For `CCCCn1c(N)c(C(=S)NC(=O)CC(C)C)c(=O)n(C)c1=O`, the manual score is 1 (active).

With `CCOC(=O)c1c(-c2ccc(C)o2)csc1NC(=S)NC(=O)c1cccs1`, the manual score is 0.
